Reference: PubChem BioAssay AID1159580 (chemical genetic matrix, 2015)
“And” between values parts separate entries of the source, which are not always exact repeats. Identical values can stand only once. Among all 5,500 compounds or so, about 2,000 (36%) were called active. Not shown: some 18% with an inconclusive outcome. No stated cut-off is given here; in the data, active means normalized growth mostly below about 0.91 (no sharp cut-off); inconclusive means no clear call, values can overlap the other calls; inactive means mostly above about 0.92. Some of the results follow.

Assay: chemical genetic growth profiling, strain panel (AID 1159580);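 further: tested at 20 µM; growth read once vehicle control cultures reached saturation at 30 °C; 1 = growth at the plate median or of vehicle wells; lower values mean less growth of the strain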
Conditions: S. cerevisiae deletion strains, growth OD

Measured: normalized growth

C#C[C@]1(O)CCC2C3CCC4=CC(=O)CC[C@@H]4C3CC[C@@]21C (some centres undefined)
inactive: locus YAL021C, strain ccr4, hits give low values 0.973 | locus YAL026C, strain drs2, hits give low values 0.967 | locus YAL030W, strain snc1, hits give low values 0.987 | locus YBL061C, strain skt5, hits give low values 0.989 | locus YBR009C, strain hhf1, hits give low values 0.985 | locus YBR021W, strain FUR4, hits give low values 0.978 | locus YBR023C, strain chs3, hits give low values 0.987 | locus YBR171W, strain sec66, hits give low values 0.969 | locus YBR229C, strain ROT2, hits give low values 0.997 | locus YBR231C, strain swc5, hits give low values 1 | locus YBR279W, strain paf1, hits give low values 0.994 | locus YCL011C, strain gbp2, hits give low values 0.984 | locus YCL016C, strain dcc1, hits give low values 1 | locus YCL029C, strain bik1, hits give low values 0.984 | locus YCL061C, strain MRC1, hits give low values 0.977 | locus YCL069W, strain vba3, hits give low values 0.968 | locus YCR088W, strain abp1, hits give low values 0.982 | locus YDL005C, strain med2, hits give low values 0.962 | locus YDL035C, strain GPR1, hits give low values 0.98 | locus YDL040C, strain nat1, hits give low values 0.984 | locus YDL074C, strain BRE1, hits give low values 0.988 | locus YDL101C, strain DUN1, hits give low values 0.995 | locus YDL134C, strain PPH21, hits give low values 0.975 | locus YDL185W, strain tfp1, hits give low values 0.98 | locus YDL192W, strain arf1, hits give low values 0.978 | locus YDR001C, strain nth1, hits give low values 0.981 | locus YDR069C, strain doa4, hits give low values 0.972 | locus YDR101C, strain arx1, hits give low values 0.97 | locus YDR137W, strain rgp1, hits give low values 0.892 | locus YDR150W, strain NUM1, hits give low values 1.01 | locus YDR159W, strain sac3, hits give low values 0.981 | locus YDR162C, strain NBP2, hits give low values 0.932 | locus YDR195W, strain ref2 1.01 | locus YDR297W, strain sur2, hits give low values 0.993 | locus YDR318W, strain mcm21, hits give low values 0.974 | locus YDR334W, strain swr1, hits give low values 0.977 | locus YDR335W, strain msn5, hits give low values 0.98 | locus YDR388W, hits give low values 0.975 | locus YDR392W, strain spt3, hits give low values 0.801 | locus YDR502C, strain sam2, hits give low values 0.957 | locus YEL003W, strain gim4, hits give low values 0.97 | locus YEL037C, strain rad23, hits give low values 0.966 | locus YEL061C, strain CIN8 (second series), hits give low values 0.967 | locus YEL061C, strain CIN8, hits give low values 0.995 | locus YER015W, strain faa2, hits give low values 0.974 | locus YER016W, strain bim1, hits give low values 0.98 | locus YER110C, hits give low values 0.982 | locus YER111C, strain swi4, hits give low values 0.988 | locus YER155C, strain BEM2 (second series), hits give low values 0.981 | locus YER155C, strain BEM2, hits give low values 0.999 | locus YER167W, strain BCK2, hits give low values 0.991 | locus YFR010W, strain ubp6, hits give low values 0.979 | locus YGL078C, strain dbp3, hits give low values 0.979 | locus YGL086W, strain mad1, hits give low values 0.991 | locus YGL167C, strain pmr1, hits give low values 0.972 | locus YGL173C, strain kem1, hits give low values 0.969 | locus YGL227W, strain vid30, hits give low values 0.984 | locus YGL240W, strain doc1, hits give low values 0.988 | locus YGL248W, strain PDE1, hits give low values 0.998 | locus YGL253W, strain hxk2, hits give low values 0.982 | locus YGR135W, strain pre9, hits give low values 0.986 | locus YGR229C, strain SMI1, hits give low values 0.948 | locus YGR252W, strain gcn5, hits give low values 0.978 | locus YHR013C, strain ard1, hits give low values 0.993 | locus YHR027C, strain rpn1, hits give low values 0.981 | locus YHR030C, strain SLT2, hits give low values 1 and 0.925 | locus YHR079C, strain IRE1 (second series), hits give low values 0.983 | locus YHR079C, strain IRE1, hits give low values 0.95 | locus YHR094C, strain hxt1, hits give low values 0.981 | locus YHR129C, strain ARP1, hits give low values 1.01 | locus YHR142W, strain chs7, hits give low values 0.952 | locus YHR200W, strain rpn10, hits give low values 0.986 | locus YIL066C, strain RNR3, hits give low values 0.99 | locus YIL073C, strain SPO22, hits give low values 0.9 | locus YIL125W, strain kgd1, hits give low values 0.986 | locus YIR030C, strain dcg1, hits give low values 0.984 | locus YJL092W, strain hpr5, hits give low values 0.976 | locus YJL095W, strain BCK1 (second series), hits give low values 0.99 | locus YJL095W, strain BCK1, hits give low values 0.932 and 0.954 | locus YJL115W, strain asf1, hits give low values 0.975 | locus YJL129C, strain trk1, hits give low values 0.919 | locus YJL134W, strain LCB3, hits give low values 0.995 | locus YJL154C, strain vps35, hits give low values 0.965 | locus YJL164C, strain tpk1, hits give low values 0.976 | locus YJL166W, strain qcr8, hits give low values 0.992 | locus YJL168C, strain set2, hits give low values 0.984 | locus YJL187C, strain SWE1 (second series), hits give low values 0.991 | locus YJL187C, strain SWE1, hits give low values 0.983 | locus YJR043C, strain POL32, hits give low values 1.01
